# Source: PubChem BioAssay (NCI)
# The panel holds about 83,000 compounds, 20% with a hit somewhere; the sample as a whole holds those more often.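 Results are percent growth after 48 hours of single-concentration exposure. 100 means growth as in untreated cells, lower positive values show inhibition; negative values down to -100 show cell death.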 Unmarked numbers belong to inactive results. Calls of active or inactive are those of the source. The calls were made as follows: active = growth percent below 10; inactive = the rest.
# Key:
# Experiment in all cases: NCI-60 one-dose screen, 48 h (100 = growth as untreated, 0 = no growth, -100 = all killed)
# Conditions in all cases: 10 µM unless noted
# [1] = system: NCI-H23 lung
# [2] = system: NCI-H226 lung
# [3] = system: NCI-H322M lung
# [4] = system: HOP-62 NSCLC
# [5] = system: NCI-H460 lung
# [6] = system: HOP-92 NSCLC
# [7] = system: NCI-H522 lung
# [8] = system: A549/ATCC NSCLC
# [9] = system: 786-0 renal
# [10] = system: COLO 205 colon
Compound,growth [1],growth [2],growth [3],growth [4],growth [5],growth [6],growth [7],growth [8],growth [9],growth [10]
O=C1Nc2c(ccc(Cl)c2Cl)/C1=C/c1cc(Br)c(O)c(Br)c1,73.9%,78.5%,90.3%,79.1%,46.1%,67.1%,9.37% (active),51.4%,74.6%,79.2%
COc1ccc(-c2cc(-c3cccnc3)nc3sc4c(=O)n(-c5ccc(C)cc5)nnc4c23)cc1OC,98%,93%,97.6%,95.5%,100%,74.4%,101%,102%,,102%
COc1cc(C2CC(=O)c3c(C)nn(-c4nc5ccccc5[nH]4)c3C2)cc(OC)c1OC (centres undefined),86%,65.9%,67.8%,32.3%,73.7%,-3.61% (active),31.6%,59.5%,23.8%,126%
CCC(C)[C@@H]1NC(=O)[C@@H]2CCCN2C(=O)[C@H](Cc2ccccc2)NC(=O)[C@@H]2CCCN2C(=O)[C@H](Cc2ccccc2)NC(=O)[C@@H]2CCCN2C(=O)[C@H](Cc2ccccc2)NC1=O (some centres undefined),113%,109%,127%,103%,104%,95.3%,96.3%,101%,109%,108%
CN1CCN(Cc2ccc(NC(=O)c3[nH]ncc3Nc3ncnc4sccc34)cc2)CC1,-1.52% (active),10.9%,21.6%,22.4%,5.43% (active),-13.3% (active),14%,13.5%,,-8.12% (active)
CCN1CCN(Cc2ccc(NC(=O)Nc3nc4ccc(Oc5ccnc(C(=O)NC)c5)cc4s3)cc2C(F)(F)F)CC1,-12.2% (active),-1.71% (active),17.1%,-13% (active),-66.7% (active),-68.3% (active),-46.5% (active),-41.7% (active),,-40.5% (active)
CCCCCCCCCc1cc(CN2CCCCC2)c(O)c(CN2CCCCC2)c1,39.4%,75.9%,88.4%,78.4%,49.1%,12.7%,49.2%,61.9%,,64.3%
COc1cccc(/C=C\C(=O)c2ccccc2)c1,86.7%,76.7%,85%,87%,78%,87.6%,81.2%,92.4%,74.4%,90.1%
CN1CCN(Cc2ccc(NC(=O)c3[nH]ncc3Nc3ccnc4ccsc34)cc2)CC1,15.4%,5.11% (active),20%,40.4%,8.74% (active),76.2%,47.2%,24.1%,,18.9%
COc1ccc(CCN2CC=Cn3c2nc2ccccc2c3=O)cc1,25%,11.7%,47.3%,39.9%,5.96% (active),28.1%,4.09% (active),24.1%,,-43.2% (active)
Oc1c(Cl)cc(Cl)cc1CNc1nccnn1,102%,92%,99.3%,103%,109%,101%,105%,102%,111%,100%
CCCNc1nc(SC)nc(-c2cccc(N)c2)c1C#N,93.2%,93.9%,95.8%,78.8%,101%,80.5%,92.9%,104%,102%,119%
COC(/C=C/c1ccc([N+](=O)[O-])cc1)OC,96.5%,106%,101%,114%,112%,85%,86.9%,95.4%,,110%
O=C1C=CC(=O)c2c1nc1n2CCCC1,39.2%,95%,29.8%,80%,24.6%,132%,72.5%,41.6%,93.3%,33.2%
CCN(CC)Cc1cc(Nc2c3ccccc3nc3cc(Cl)ccc23)ccc1O,-82.6% (active),-47.5% (active),-40.9% (active),-65.2% (active),-73.6% (active),-33.1% (active),-80.8% (active),-37.6% (active),-55.1% (active),-100% (active)
Cc1cc(Nc2nc(N3CCN(C)CC3)nc3ccccc23)n[nH]1,91.6%,81.6%,86.4%,81.4%,69.6%,59.8%,41.2%,65.2%,59.8%,58%
CN(CC(=O)N(Cc1ccc(C2CCCCC2)cc1)c1ccc(C(=O)NO)cc1)S(=O)(=O)c1c(F)c(F)c(F)c(F)c1F,53.9%,100%,90%,103%,99.5%,95%,45.3%,102%,,67.9%
COc1c2ccccc2c(OC)c2[nH]c(=O)ccc12,-11.3% (active),37.1%,22.2%,-13.2% (active),-57.7% (active),72.9%,71.3%,-34.2% (active),89.7%,38.2%
Cc1cc(=O)oc2cc(Oc3nc(-c4ccc(Cl)cc4)cn4c(-c5ccc(Cl)cc5)cnc34)ccc12,78.1%,93%,95.9%,99.7%,93.3%,91%,95.8%,101%,,97.5%
CC1=C(C)C(=O)OC([C@](C)(O)[C@]2(O)CC[C@@]3(O)[C@@H]4C[C@H]5O[C@]56CC=CC(=O)[C@]6(C)[C@H]4CC[C@]23COC(=O)c2ccc(C)o2)C1 (some centres undefined),-45% (active),-20.9% (active),-63% (active),-73.8% (active),-57.1% (active),-58.7% (active),-68.7% (active),4.97% (active),-64.1% (active),-72.1% (active)
CN1CCN(Cc2ccc(NC(=O)c3[nH]ncc3Nc3ncnc4c3CCC4)cc2)CC1,5.19% (active),9.05% (active),16.5%,22.6%,6.72% (active),-33% (active),13.7%,17.2%,,-37.5% (active)
Cc1cc(N/N=C/c2nc(-c3ccc(Cl)cc3)oc2C)c2cc(Br)ccc2n1,96.4%,92.9%,72.5%,100%,-47.4% (active),69.6%,-1.02% (active),17.1%,24.6%,91.6%
CCC(c1ccc(O)cc1)C(CC)c1ccc(O)c(F)c1 (centres undefined),77%,91.6%,91.1%,94.5%,98.9%,59.5%,77.9%,89%,75.4%,114%
COc1ccc(C2Nc3ccccc3-n3cccc32)cc1 (centres undefined),80.4%,96.7%,97%,104%,102%,74.2%,95.7%,104%,111%,126%
CC/C(Cc1ccccc1)=C(/c1ccc(O)cc1)c1ccc(OCCN2CCCC2)cc1,8.75% (active),71.2%,-18% (active),-22.3% (active),-90.5% (active),-12.8% (active),-54.3% (active),-59.1% (active),-83.6% (active),-71.8% (active)
CNC(=O)c1cc(Oc2ccc3nc(NC(=O)Nc4ccc(CN5CCOCC5)c(C(F)(F)F)c4)sc3c2)ccn1,-4.08% (active),17.3%,49.6%,44.6%,9.7% (active),-7.77% (active),22.4%,20.9%,,21%
CCCCCN(CCCCC)CCC[C@@H](C)[C@H]1CC[C@H]2[C@@H]3[C@H](OCCCN)C[C@@H]4C[C@H](OCCCN)CC[C@]4(C)[C@H]3C[C@H](OCCCN)[C@]12C,49.2%,75.2%,24.6%,48.3%,45.2%,50%,28.8%,55.2%,61.1%,52.1%
C[C@@]1(N2C(=O)OC[C@@H]2c2ccccc2)C(=O)N([C@H](CC(=O)N2CCC(N3CCCCC3)CC2)C(=O)NCc2cccc(C(F)(F)F)c2)[C@@H]1/C=C/c1ccccc1,78.8%,89.6%,72.8%,84.7%,2.37% (active),64.4%,-9.84% (active),54.6%,70%,-67.1% (active)
